# Inconclusive results are not listed. Activity calls are given as the source filed them.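 How the source made its calls, unless noted: active means normalized viability below 100% at a tested concentration; inactive means the rest.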
# How the values were obtained:
# [1] = viability loss with induced miR-34 in A549 – imaging, A549 dox-inducible miR-34, nuclei and caspase counts, primary screen (AID 1347080;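 active means compounds whose cell count with miR-34 switched on is under 0.7 times the count with it off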); conditions: A549 miR-34 inducible, Hoechst nuclei count, 48 h
# [2] = viability loss in pontine glioma line – cell-based, SU-DIPG-XIII, MIPE5.0, CellTiter-Glo, qHTS, dose response (AID 1347064; cut-off not given, nearly all actives have AC50 up to about 23 µM); conditions: CellTiter-Glo ATP luminescence
# [3] = viability loss in pontine glioma line – cell-based, SU-DIPG-XXV, MIPE5.0, CellTiter-Glo, qHTS, dose response (AID 1347065; cut-off not given, nearly all actives have AC50 up to about 26 µM;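 further: cells exposed to compound for 48 hours before ATP readout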); conditions: CellTiter-Glo ATP luminescence
# [4] = JHH-DIPG-1 glioma cell viability, MIPE5.0 library, CellTiter-Glo luminescence, qHTS (AID 1347067; cut-off not given, nearly all actives have AC50 up to about 26 µM;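 further: cells exposed to compound for 48 hours before readout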); conditions: JHH-DIPG-1 glioma viability, CellTiter-Glo ATP luminescence
# [5] = growth inhibition of DIPG cells – cell-based, MIPE5.0 library, qHTS (AID 1347068; cut-off not given, nearly all actives have IC50 up to about 30 µM); conditions: SU-DIPG-XXV viability
# [6] = drug combination growth inhibition, ovarian cancer – cell-based, oncology-focused library, rucaparib conditional, profiling panel (AID 1508598); conditions: patient-derived ovarian cancer cells, CellTiter-Glo viability, 144 h, stronger effect = lower value
# [7] = measured here: relative caspase fold change +Dox/-Dox
# [8] = measured here: total cells with miR-34 induction, stronger effect = lower value
# [9] = measured here: total cells without miR-34 induction
# [10] = stronger effect = lower value, cell number ratio, induced over uninduced
smiles,measurement,setting,value
O[C@H]1[C@H]2[C@H](O)CCCN2C[C@H]1O,fold change,[1]; stronger effect = lower value,0.852 (inactive)
same,fold change,[1]; [7],1.17
same,cell count,[1]; [8],5340
same,cell count,[1]; [9],6260
CNCCCCCCN(C)N(O)N=O,fold change,[1]; [10],0.998 (inactive)
same,fold change,[1]; [7],0.973
same,cell count,[1]; [8],6040
same,cell count,[1]; [9],6050
CC(C)(NC(=O)O[C@@H]1CN2CCC1CC2)c1csc(-c2ccc(F)cc2)n1,outcome,[2],inactive
same,outcome,[3],inactive
same,outcome,[4],inactive
same,outcome,[5],inactive
CC1(C)C(=O)N(c2ccc(C#N)c(C(F)(F)F)c2)C(=S)N1Cc1ccc(-c2cn[nH]n2)cc1,outcome,[5],inactive
CCCCCCC(=O)O[C@H]1CC[C@H]2[C@@H]3C=CC4=CC(=O)CC[C@]4(C)[C@H]3CC[C@]12C,fold change,[1]; stronger effect = lower value,0.948 (inactive)
same,fold change,[1]; [7],0.362
same,cell count,[1]; [8],5660
same,cell count,[1]; [9],5970
c1cc(N2CCNCC2)c2cnccc2c1,fold change,[1]; [10],0.965 (inactive)
same,fold change,[1]; [7],0.639
same,cell count,[1]; [8],5540
same,cell count,[1]; [9],5740
Cc1sc2c(c1C)C(c1ccc(Cl)cc1)=N[C@@H](CC(N)=O)c1nnc(C)n1-2,outcome,[4],inactive
same,outcome,[5],inactive
same,viability,"[6]; at 0.000305 µM, OCI-C5x cells, with rucaparib 10 µM, 100% = cells with rucaparib alone",106% (inactive)
same,viability,"[6]; at 0.000305 µM, OCI-C5x cells, without rucaparib",111% (inactive)
same,viability,"[6]; at 0.000305 µM, OCI-P5x cells, with rucaparib 20 µM, 100% = cells with rucaparib alone",89.8% (active)
same,viability,"[6]; at 0.000305 µM, OCI-P5x cells, without rucaparib",93.2% (active)
same,viability,"[6]; at 0.00122 µM, OCI-C5x cells, with rucaparib 10 µM, 100% = cells with rucaparib alone",111% (inactive)
same,viability,"[6]; at 0.00122 µM, OCI-C5x cells, without rucaparib",124% (inactive)
same,viability,"[6]; at 0.00122 µM, OCI-P5x cells, with rucaparib 20 µM, 100% = cells with rucaparib alone",100% (inactive)
same,viability,"[6]; at 0.00122 µM, OCI-P5x cells, without rucaparib",96.7% (active)
same,viability,"[6]; at 0.00488 µM, OCI-C5x cells, with rucaparib 10 µM, 100% = cells with rucaparib alone",99.7% (active)
same,viability,"[6]; at 0.00488 µM, OCI-C5x cells, without rucaparib",94.7% (active)
same,viability,"[6]; at 0.00488 µM, OCI-P5x cells, with rucaparib 20 µM, 100% = cells with rucaparib alone",97.5% (active)
same,viability,"[6]; at 0.00488 µM, OCI-P5x cells, without rucaparib",97.3% (active)
same,viability,"[6]; at 0.0195 µM, OCI-C5x cells, with rucaparib 10 µM, 100% = cells with rucaparib alone",64.4% (active)
same,viability,"[6]; at 0.0195 µM, OCI-C5x cells, without rucaparib",66.5% (active)
same,viability,"[6]; at 0.0195 µM, OCI-P5x cells, with rucaparib 20 µM, 100% = cells with rucaparib alone",82.4% (active)
same,viability,"[6]; at 0.0195 µM, OCI-P5x cells, without rucaparib",90% (active)
same,viability,"[6]; at 0.0781 µM, OCI-C5x cells, with rucaparib 10 µM, 100% = cells with rucaparib alone",38.4% (active)
same,viability,"[6]; at 0.0781 µM, OCI-C5x cells, without rucaparib",48.1% (active)
same,viability,"[6]; at 0.0781 µM, OCI-P5x cells, with rucaparib 20 µM, 100% = cells with rucaparib alone",54.9% (active)
same,viability,"[6]; at 0.0781 µM, OCI-P5x cells, without rucaparib",77.6% (active)
same,viability,"[6]; at 0.313 µM, OCI-C5x cells, with rucaparib 10 µM, 100% = cells with rucaparib alone",20.3% (active)
same,viability,"[6]; at 0.313 µM, OCI-C5x cells, without rucaparib",29.5% (active)
same,viability,"[6]; at 0.313 µM, OCI-P5x cells, with rucaparib 20 µM, 100% = cells with rucaparib alone",31.5% (active)
same,viability,"[6]; at 0.313 µM, OCI-P5x cells, without rucaparib",66.2% (active)
same,viability,"[6]; at 1.25 µM, OCI-C5x cells, with rucaparib 10 µM, 100% = cells with rucaparib alone",16.4% (active)
same,viability,"[6]; at 1.25 µM, OCI-C5x cells, without rucaparib",26.3% (active)
same,viability,"[6]; at 1.25 µM, OCI-P5x cells, with rucaparib 20 µM, 100% = cells with rucaparib alone",24% (active)
same,viability,"[6]; at 1.25 µM, OCI-P5x cells, without rucaparib",64.7% (active)
same,viability,"[6]; at 5 µM, OCI-C5x cells, with rucaparib 10 µM, 100% = cells with rucaparib alone",14.7% (active)
same,viability,"[6]; at 5 µM, OCI-C5x cells, without rucaparib",20.8% (active)
same,viability,"[6]; at 5 µM, OCI-P5x cells, with rucaparib 20 µM, 100% = cells with rucaparib alone",19% (active)
same,viability,"[6]; at 5 µM, OCI-P5x cells, without rucaparib",56.3% (active)
CCN1C[C@@]2(COC)C3[C@@H](OC)[C@H]4[C@H]1C3([C@@H]1C[C@@]3(O)[C@H](OC(=O)c5ccccc5)[C@@H]1[C@]4(OC(C)=O)[C@@H](O)[C@@H]3OC)[C@H](OC)C[C@H]2O,fold change,[1]; [10],0.989 (inactive)
same,fold change,[1]; [7],1.45
same,cell count,[1]; [8],5730
same,cell count,[1]; [9],5800
